MITF TRPM1 HTS: increases MITF-driven TRPM1 promoter luciferase signal; SK-MEL-5 TRPM1-promoter luciferase, 24 h; % of positive control, neutral wells = 0; activation, % at 12.5 µM; 300,000 compounds, 0.75% hits;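 active = mean activation of at least 80% with every replicate also reaching 80%; inconclusive = mean reaches 80% but some replicate falls short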;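 note: 0% = neutral control wells and 100% = parthenolide positive control wells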
MITF TRPM1 inh: reduces MITF-dependent TRPM1 promoter luciferase signal; inhibition, % at 12.5 µM; SK-MEL-5 TRPM1 promoter luciferase, 24 h; 330,000 compounds, 0.83% hits; AID 488899;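 active = mean inhibition across replicates of 60% or more, whatever share of single replicates reaches that level; inconclusive = some that reach 60%, reason not given; inactive = mean inhibition across replicates below 60%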
NSD2 inh: inhibitors of human histone methyltransferase NSD2 | inhibition, % at 12.5 µM | 310,000 compounds, 0.54% hits | O96028 | NSD2 peptide methylation, AlphaScreen, 120 min; in the data active = inhibition above about 50%
Target sequence (O96028 whole entry, looked up): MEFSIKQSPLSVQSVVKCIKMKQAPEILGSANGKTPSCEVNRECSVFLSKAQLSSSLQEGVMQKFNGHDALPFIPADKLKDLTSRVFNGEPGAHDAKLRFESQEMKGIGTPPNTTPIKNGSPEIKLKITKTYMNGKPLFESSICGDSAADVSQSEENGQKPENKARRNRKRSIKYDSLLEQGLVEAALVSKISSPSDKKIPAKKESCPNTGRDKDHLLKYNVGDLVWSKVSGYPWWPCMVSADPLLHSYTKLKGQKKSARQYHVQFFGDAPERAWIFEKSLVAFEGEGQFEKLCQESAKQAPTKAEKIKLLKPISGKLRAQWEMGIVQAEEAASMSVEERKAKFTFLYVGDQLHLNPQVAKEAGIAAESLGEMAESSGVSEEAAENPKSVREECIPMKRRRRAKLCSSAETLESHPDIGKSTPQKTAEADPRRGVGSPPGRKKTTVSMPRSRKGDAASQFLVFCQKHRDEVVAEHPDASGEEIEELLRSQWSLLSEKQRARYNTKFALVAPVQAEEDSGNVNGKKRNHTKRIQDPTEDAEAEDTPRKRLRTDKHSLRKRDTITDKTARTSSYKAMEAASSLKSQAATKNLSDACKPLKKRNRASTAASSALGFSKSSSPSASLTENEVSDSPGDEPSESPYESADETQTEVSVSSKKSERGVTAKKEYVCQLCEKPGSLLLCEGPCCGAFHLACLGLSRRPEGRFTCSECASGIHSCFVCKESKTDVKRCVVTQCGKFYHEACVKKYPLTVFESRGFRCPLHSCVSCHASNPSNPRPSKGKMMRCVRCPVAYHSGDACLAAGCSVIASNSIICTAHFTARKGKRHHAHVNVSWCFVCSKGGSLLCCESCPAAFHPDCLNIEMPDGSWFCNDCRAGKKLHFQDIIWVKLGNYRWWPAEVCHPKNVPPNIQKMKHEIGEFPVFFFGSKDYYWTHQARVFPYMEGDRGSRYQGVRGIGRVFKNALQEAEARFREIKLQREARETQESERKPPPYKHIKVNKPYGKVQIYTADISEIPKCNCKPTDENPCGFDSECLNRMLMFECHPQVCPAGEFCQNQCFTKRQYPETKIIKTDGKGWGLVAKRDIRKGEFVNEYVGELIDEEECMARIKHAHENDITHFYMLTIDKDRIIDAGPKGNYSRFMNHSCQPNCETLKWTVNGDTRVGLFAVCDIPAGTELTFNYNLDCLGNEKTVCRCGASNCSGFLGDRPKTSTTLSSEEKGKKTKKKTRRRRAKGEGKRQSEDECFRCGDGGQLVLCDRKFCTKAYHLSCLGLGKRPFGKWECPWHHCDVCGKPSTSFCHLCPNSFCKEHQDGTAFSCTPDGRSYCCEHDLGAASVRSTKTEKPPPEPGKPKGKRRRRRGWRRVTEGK
Wnt bcat act: activates Wnt/beta-catenin signaling in a reporter cell assay. activation, % at 9.35 µM. activator, plate reader. 300,000 compounds, 1.2% hits; in the data active = activation above about 30%, passing the limit was not always enough; inconclusive = no clear call, values can overlap the other calls;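 note: 0% = neutral control wells and 100% = positive control wells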
Glyco luc inh: blocks N-linked glycosylation in D54 reporter cells. reporter increase, % at 12.5 µM. D54 ERlucT glycosylation luciferase reporter, 24 h; percent of 100 nM tunicamycin response. 360,000 compounds, 0.23% hits;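 active = mean luciferase reporter signal, scaled so untreated is 0 and the glycosylation-blocking control 100, at or above a set limit in every replicate; inconclusive = mean reaches the limit but not every replicate does; inactive = mean below the limit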;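 note: luciferase carries N-glycosylation sites so blocking glycosylation raises the light; 0% = median of neutral control wells and 100% = median of 100 nM tunicamycin wells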
PfHsp90 yeast 2: reduces growth (ATP signal) of yeast expressing P. falciparum Hsp90. S. cerevisiae expressing PfHsp90, BacTiter-Glo ATP, 48 h; yeast lacking PDR1 and PDR3 efflux regulators. inhibition, % at 9.4 µM. 310,000 compounds, 0.32% hits. AID 504621;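 active = every replicate shows inhibition above about 80%, whatever the replicate mean, limit read from the data; inconclusive = mean inhibition reaches the set limit but some replicate falls short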;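 note: 0% = DMSO neutral controls and 100% = 20 µM radicicol positive controls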
* hit, by the source's call; ? = inconclusive; · = no result given. Shown are actives, neighbours in structure and some others; about 2.9% of the full set was active somewhere.

SMILES | MITF TRPM1 HTS | MITF TRPM1 inh | NSD2 inh | Wnt bcat act | Glyco luc inh | PfHsp90 yeast 2
Cc1cnc(C(=O)Nc2ccc(N3CCCCC3)cc2)cn1 | 92* | -82 | 2 | 8 | -7 | 19
CCOC(=O)C(=CNc1nc2ccc(C(=O)OCC)cc2s1)C(=O)OCC | · | · | -3 | 2 | 1 | ·
O=C(O)CCSc1ncnc2sc(-c3ccccc3)cc12 | -66 | · | 21 | -4 | 3 | -10
O=C1C=CC(=O)N1CCCCCCCCCCN1C(=O)C=CC1=O | -90 | 91* | -3 | -9 | -3 | 107*
C=CCSc1n[nH]c(-c2ccc(OC)cc2)n1 | 101* | -100 | -2 | · | -1 | -6
Cc1[nH]nc2c1C(c1ccc(Br)cc1)N(c1ccccc1)C2=O (stereo not given) | · | · | · | -2 | · | ·
O=C(COc1ccccc1)Nc1cccc(-c2ccc(N3CCOCC3)nn2)c1 | 86* | -82 | -7 | ? | -9 | ·
Cc1ccc(NCCC(=O)c2cccs2)cc1Cl | 29 | -23 | -8 | 19 | -3 | 14
Cc1ccc(S(=O)(=O)CC(=O)c2ccccc2)cc1 | 15 | -15 | -3 | · | 0 | ·
O=C(N/N=C/c1ccc(O)c2ncccc12)c1cccc(Br)c1 | -65 | 65* | -2 | -5 | -15 | 104*
Cc1ccc(Oc2ccc(NC(=O)c3ccco3)cc2)cc1 | 43 | -38 | -3 | 26 | -8 | 5
COC(=O)C1=C(C)N(Cc2ccccc2)C(=NCc2ccccc2)N[C@H]1c1ccccc1 | -80 | 83* | · | -5 | -3 | -8
CC(C)N=c1scc(-c2ccco2)n1/N=C/c1ccc(O)c(O)c1 | 19 | -23 | · | · | -7 | 9
COC(=O)/C(=C1/Oc2cc(C)oc(=O)c2S1)C(F)(F)F | -90 | 90* | · | -11 | -12 | -13
COc1ccc(N2CCN(C(=O)c3ccccc3Br)CC2)c([N+](=O)[O-])c1 | 0 | 2 | 15 | -1 | 0 | -7
COc1ccc(C(=O)NNC(=O)c2ccccn2)cc1 | -84 | 85* | · | 6 | -23 | 42
CCCS(=O)(=O)Nc1ccc(Nc2c3ccccc3nc3ccccc23)c(OC)c1 | · | 75* | 5 | -2 | -7 | -7
C=CCNc1nc(-c2ccccn2)nnc1-c1ccccc1 | -78 | 78* | -2 | -4 | -14 | 49
O=C(Nc1cccc(Cl)c1)Nc1ccc2nccnc2c1 | 112* | -104 | 1 | -1 | -4 | 7
COc1cccc(C(=O)Nc2nc(-c3ccccc3)c(-c3ccccc3)o2)c1 | -24 | 25 | -3 | · | 1 | -2
COc1cccc2c1C(=O)c1c(O)c3c(c(O)c1C2=O)C[C@](O)(C(C)=O)C[C@H]3O[C@@H]1C[C@@H](N)[C@@H](O)[C@@H](C)O1 | -88 | 88* | · | -23 | -14 | -36
C/C(=C\c1ccccc1)C(=O)NCCc1ccccc1 | 50 | -47 | 1 | 61* | -4 | -20
COCC1=C(C(=O)OC)C(c2ccco2)n2ncnc2N1 (stereo not given) | · | · | 0 | 0 | 3 | ·
Cc1ccc(NC(=O)COc2ccccc2[N+](=O)[O-])nc1 | 0 | -1 | -7 | 54* | -16 | 35
Cc1ccc(N2C(=O)N(CC(=O)Nc3ccc(C)cc3[N+](=O)[O-])C(=O)C2C)cc1 (stereo not given) | 19 | -20 | 9 | -3 | 1 | 14
SMILES | MITF TRPM1 HTS | MITF TRPM1 inh | NSD2 inh | Wnt bcat act | Glyco luc inh | PfHsp90 yeast 2
CC(=O)c1ccc2c(c1)Cc1cc(C(C)=O)ccc1-2 | 93* | -91 | -2 | 46* | -1 | -7
Oc1[nH]c2ccccc2c1C=Nc1ccc2c(c1)OCO2 | ? | -78 | 4 | 39* | -8 | 1
Cc1ccc(C(=O)Nc2ccc3c(c2)OCO3)cc1Cl | 87* | -75 | -1 | 46* | -9 | ·
CC(C)(C)OC(=O)NNC(=O)c1cccs1 | 6 | -7 | 0 | -3 | 0 | -2
COc1ccc2[nH]cc(CCNC(=O)CC[C@H]3O[C@@H](n4cc(C)c(=O)[nH]c4=O)C[C@@H]3O)c2c1 | 4 | -6 | · | -1 | 0 | -3
Cn1cnc2nc[nH]c2c1=S | -8 | 12 | -1 | ? | 2 | 0
CC(=O)C1=C(O)C(=O)N(c2ccc(Br)cn2)C1c1cccc([N+](=O)[O-])c1 (stereo not given) | 0 | 0 | 1 | 0 | 0 | 7
COC(=O)c1[nH]c2ccc(Br)cc2c1NC(=O)CN1CCN(C2CCCCC2)CC1 | -87 | 86* | 4 | -8 | -12 | -54
O=c1cnnc(N/N=C/c2ccccn2)[nH]1 | -78 | 80* | 30 | -13 | -11 | -25
COc1cccc(-c2cc(CNC(=O)[C@H]3O[C@@H](n4cnc(C(N)=O)n4)[C@H](O)[C@@H]3O)no2)c1 | · | · | · | 0 | · | ·
Cc1nc(C)c(C(=O)N/N=C/c2cc(Br)ccc2O)s1 | -61 | 63* | 0 | 0 | -7 | -18
COc1ccc(CNC(=O)C(C)OC(=O)CN2C(=O)COc3ccccc32)cc1 (stereo not given) | -1 | 2 | -6 | -1 | -2 | 0
COc1ccc(CNC(=O)CN2C(=O)C3C4C=CC(C4)C3C2=O)cc1 (stereo not given) | -91 | 93* | -1 | -1 | 3 | -1
N/C(=N\OC(=O)c1ccoc1)c1ccc(Br)cc1 | 93* | -93 | -2 | 42* | -6 | 20
COc1ccc(-c2oc3c4c2C(=O)OCCOC4CCC3)cc1 (stereo not given) | · | · | · | -1 | · | ·
CC(C)(C)n1[nH]c2c3c(ccc2c1=O)C(=O)c1ccccc1C3=O | · | ? | 5 | -11 | -7 | ·
CCOc1cc(/C=C/C(=O)Nc2ccc(C(=O)NCCN(CC)CC)cc2)ccc1OCC(C)C | -82 | 83* | 5 | -1 | -5 | -32
CC(C)[C@H](NC(=O)OCc1ccccc1)C(=O)OCC(=O)c1ccccc1 | ? | -79 | -3 | 35* | 1 | -9
Cc1cc(C)cc(NC(=O)/C(C#N)=C/c2cn(CC(=O)NCc3ccco3)c3ccccc23)c1 | -84 | 84* | 1 | · | 10 | -5
Cc1ccc(C(=O)OCC(=O)N2CCCc3ccccc32)cc1C | 19 | -21 | 1 | 7 | 1 | ·
CC(=O)Nc1ccc(Nc2cc(C(C)C)nc3c(-c4ccccc4)c(C)nn23)cc1 | -17 | 15 | -3 | -9 | -2 | 108*
Cc1cc2nc(-c3ccc(SCC(=O)Nc4ccc(S(=O)(=O)N5CCCC5)cc4)nc3)[nH]c2cc1C | 27 | -28 | · | 47* | -6 | -21
Oc1ccccc1C=NNc1nc2ccccc2s1 | -4 | -1 | 2 | 4 | -11 | ·
O=c1cc(-c2ccc(O)c(O)c2)oc2ccc3ccccc3c12 | -88 | 88* | · | -9 | -19 | -3
C=CCOC(=O)C1=C[C@H](C2CCCCC2)C[C@H](OCc2ccc(CO)cc2)O1 | -7 | 6 | · | -1 | 0 | 12
Cn1nc(C(F)(F)F)c(/C=N/OC(=O)c2ccc(Cl)cc2)c1Cl | · | 6 | -2 | · | 0 | -17
CCCCCCCCN1C(=O)[C@@H](CC(=O)NCc2ccc(OC)c(OC)c2)C[C@@]2(C(=O)OC)C1=C[C@H](C1CCCC1)O[C@@H]2C | · | · | · | -3 | · | ·
N#C/C(=C\c1ccco1)C(=O)NCC1CCCO1 (stereo not given) | -12 | 15 | 5 | 1 | 3 | -17
CCn1c(Cc2cccs2)nnc1SCC(=O)Nc1ccc(OCc2ccccc2)cc1 | · | · | 1 | · | · | ·

Screening data deposited in PubChem BioAssay by Broad Institute.
